About 83,000 compounds went through this panel and 20% of them were active in at least one assay; those are over-represented in the sample as a whole.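 Single-dose data. Exposure time 48 hours. Values below 10 considered active.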 Values without a mark were called inactive. Calls of active or inactive are those of the source.
Legend:
Assay in all cases: NCI-60 one-dose screen, 48 h (100 = growth as untreated, 0 = no growth, -100 = all killed)
Conditions in all cases: 10 µM unless noted
DU-145 prostate = system: DU-145 prostate
K-562 leukemia = system: K-562 leukemia
MALME-3M melanoma = system: MALME-3M melanoma
MDA-MB-231 breast = system: MDA-MB-231 breast
RXF 393 renal = system: RXF 393 renal
SF-268 CNS = system: SF-268 CNS
SF-295 CNS = system: SF-295 CNS
SF-539 CNS = system: SF-539 CNS
UACC-257 melanoma = system: UACC-257 melanoma
M14 melanoma = system: M14 melanoma
HCT-15 colon = system: HCT-15 colon
HT29 colon = system: HT29 colon
SNB-75 CNS = system: SNB-75 CNS
SNB-19 CNS = system: SNB-19 CNS
U251 CNS = system: U251 CNS
PC-3 prostate = system: PC-3 prostate
SK-MEL-5 melanoma = system: SK-MEL-5 melanoma
UACC-62 melanoma = system: UACC-62 melanoma
LOX IMVI melanoma = system: LOX IMVI melanoma
SK-MEL-28 melanoma = system: SK-MEL-28 melanoma

| Compound | growth (DU-145 prostate) | growth (K-562 leukemia) | growth (MALME-3M melanoma) | growth (MDA-MB-231 breast) | growth (RXF 393 renal) | growth (SF-268 CNS) | growth (SF-295 CNS) | growth (SF-539 CNS) | growth (UACC-257 melanoma) | growth (M14 melanoma) | growth (HCT-15 colon) | growth (HT29 colon) | growth (SNB-75 CNS) | growth (SNB-19 CNS) | growth (U251 CNS) | growth (PC-3 prostate) | growth (SK-MEL-5 melanoma) | growth (UACC-62 melanoma) | growth (LOX IMVI melanoma) | growth (SK-MEL-28 melanoma) |
| --- | --- | --- | --- | --- | --- | --- | --- | --- | --- | --- | --- | --- | --- | --- | --- | --- | --- | --- | --- | --- |
| CC(CCc1ccc(Cl)c(Cl)c1)NCc1ccc(C(C)(C)C)cc1 (stereo not given) | 101% | 25.2% | 97.6% | 72.9% | 89.6% | 92.9% | 112% | 96.8% | 64.5% | 86.1% | 77.3% | 39.6% | 70.6% | 92.5% | 70.6% | 77.5% | 92.8% | 89.9% | 79.8% | 91.9% |
| O=C(Nc1cccc(Cl)c1)c1cc(N=Nc2ccc([N+](=O)[O-])cc2Cl)ccc1O | 116% | 26.3% | 43.7% | 64.1% | 29.6% | 90.6% | 55.1% | 54.2% | -1.95% (active) | 103% | 72.5% | 76.7% | 66.4% | 73.2% | 63.9% | 34.8% | 43.3% | 79.2% | 98.3% | 85.5% |
| Cc1cccc(NC(=O)N/C(N)=N/c2nc(C)c(C)s2)c1 | 71.6% | 10.7% | 58.5% | 65.2% | 78.2% | 75.1% | 48.6% | 56.7% | 62.2% | 28.1% | 22.2% | 18.9% | -3.93% (active) | 65.4% | 45% | 62% | 59.2% | 49.1% | 42.7% | 60.7% |
| CCOc1ccccc1-n1c(CN2CCN(C(=O)COc3ccc(CNCCCCCCN4C5CCCC4CC(OC(=O)Nc4cc(C)ccc4OC)C5)cc3)CC2)nc2ccccc2c1=O (stereo not given) | -98.5% (active) | -56.9% (active) | -84.9% (active) | -91.1% (active) | -76.8% (active) | -77.1% (active) | -92.6% (active) | -92.8% (active) | -95.6% (active) | -77.6% (active) | -84.4% (active) | -85.6% (active) | -99.2% (active) | -89.9% (active) | -99.2% (active) | -85.6% (active) | -96.5% (active) | -89.3% (active) | -92% (active) | -93% (active) |
| COc1cc(C2CC(=O)Nc3c2c(C)nn3-c2nc3ccccc3[nH]2)cc2c1OCC(=O)N2 (stereo not given) | 111% | 89.3% | 117% | 55.8% | -0.584% (active) | 48.8% | 19.1% | 50.6% | 69.6% | 34.8% | 95.3% | 66.9% | 19.3% | 49.1% | 55.2% | 69.1% | 52.3% | 65.5% | 51.2% | 65.4% |
| Cc1ccc(NCCN(C)C)c2c(=O)c3ccccc3sc12 | 23.8% | 21.3% | 76.4% | 24.3% | 2.41% (active) | 17.1% | 29.4% | 30.8% | 1.5% (active) | 5.06% (active) | 6.89% (active) | -38.3% (active) | 41.2% | 20.2% | 10.8% | 36.2% | -73.6% (active) | -5.6% (active) | -41.6% (active) | 2.84% (active) |
| Cc1ccc(NS(=O)(=O)c2ccc3c(c2)C2OCCC2C(c2ccc(C(=O)C(C)C)cc2)N3)cc1C (stereo not given) | 60.9% | 33.6% | 17.1% | 76.5% | 65.4% | 57.8% | 31.9% | 66% | 23.9% | 50% | 32.3% | 44.9% | 61.8% | 68.2% | 49.1% | 28.8% | -32.4% (active) | 47.2% | 64.2% | 51.3% |
| Cc1ccc(-n2nc3c(c(C#N)c2=O)CC(c2ccccc2Cl)C([N+](=O)[O-])=C3O)cc1 (stereo not given) | 107% | 81.7% | 101% | 82.4% | 101% | 90% | 101% | 99.8% | 102% | 99.6% | 61.3% | 118% | 75.1% | 97.1% | 90% | 66.6% | 75% | 84.3% | 81.4% | 106% |
| O=c1c2c3c(sc2nc(N/N=C/c2ccc(Br)cc2)n1Cc1ccccc1)CCCC3 | 81.6% | 79.9% | 91.6% | 50.2% | 73.2% | 68.4% | 34.3% | 50% | 78.9% | 75.8% | 78.1% | 101% | 106% | 76.4% | 70.3% | 70.2% | 87.2% | 88.7% | 73% | 120% |
| CCC1(C2CCCC2)NC(=O)NC1=O (stereo not given) | 101% | 102% | 97.5% | 95.6% | 97.2% | 95.8% | 111% | 86.3% | 105% | 102% | 92.3% | 94.6% | 93.9% | 98.5% | 106% | 101% | 101% | 99.7% | 79.7% | 98.4% |
| NC(=O)c1ccc[n+](Cc2ccc(Cl)cc2Cl)c1 | 111% | 92.9% | 100% | 103% | 118% | 103% | 111% | 105% | 72% | 94.5% | 105% | 91.3% | 102% | 101% | 89.6% | 88.9% | 97.6% | 93.2% | 95.8% | 108% |
| O=C(CCCCCCSc1nc(-c2ccccc2)cc(-c2ccc(Cl)cc2)n1)NO | 6.26% (active) | 8.35% (active) | 7.3% (active) | 25.3% | -17% (active) | 15% | 27.1% | 25% | 6.32% (active) | 6.52% (active) | 15.6% | 4.56% (active) | 17.8% | 18.3% | 0.693% (active) | 39.9% | -26.9% (active) | -1.11% (active) | -78% (active) | 42% |
| CC(C)C(=O)Nc1n[nH]c2cc(-c3cccc(NS(=O)(=O)C4CC4)c3)ccc12 | 85.9% | 23.2% | 66.1% | 58.4% | 88.9% | 76.1% | 56.3% | 77.8% | 66.8% | 55.7% | 84.3% | 76.2% | 54.3% | 89.7% | 79.5% | 64% | 24.5% | 54.4% | 64.6% | 78.4% |
| N#CC1=C(/N=C/c2ccccc2)Oc2c(ccc3ccccc23)C1c1ccccc1 (stereo not given) | 17.6% | 12.2% | 49.2% | 19% | 18% | 30.8% | 3.77% (active) | 1.25% (active) | 53.6% | 4.85% (active) | 16.6% | 4.48% (active) | 10.1% | 24.4% | 16.9% | 8.32% (active) | -3.14% (active) | 15.7% | 23.9% | 41.5% |
| O=c1c2cc(F)ccc2sc2c(Nc3cccnc3)nc3ccccc3c12 | 107% | 86.4% | 103% | 72.2% | 88.4% | 89.5% | 95.2% | 82.1% | 97.8% | 104% | 87.2% | 110% | 71.9% | 94.1% | 70.2% | 88.9% | 88.9% | 101% | 89.4% | 103% |

Reference: PubChem BioAssay (NCI)
